Source: PubChem BioAssay (National Center for Advancing Translational Sciences (NCATS))
HBB splicing: modulators of hemoglobin beta chain splicing. hit rate 0.06% among 65,000. Potency, µM (top dose mostly 46.1 µM), without a hit: at the top dose activation, most hits filed as activators. HBB splicing reporter cell assay, activation; EGFP reporter with mutant IVS2-654 intron; response scale: normalised to 500 nM splice-correcting PNA; note: potency is the fitted concentration of half-maximal effect; 0% is about no effect
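HeLa cells stably expressing EGFP interrupted by mutant beta-globin intron 2 (IVS2-654), 500/well in 2% FCS. Treated with compound for 2 days at 37C. Splicing correction scored as total well GFP intensity (488 nm excitation, 500-520 nm emission); 500 nM antisense PNA served as control.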
UbGFP stabilizer: proteasome inhibitors stabilizing ubiquitin-GFP reporter; Ubiquitin-GFP reporter cells, proteasome inhibition, GFP fluorescence; response scale: untreated = 0%, 10 µM MG-132 = 100%; Potency, µM (titrated, usually from 45.9 µM), without a hit: top-dose activation (GFP accumulation), actives largely listed as activators; 67,000 tested, under 10 active; AID 526; active = well fitted activation curve with a large enough effect, not every such curve was filed as active; inconclusive = small, poorly fitted or top-dose-only effect, or another doubt; inactive = no such curve, though single readings can be large or run the other way; note: potency is the fitted concentration of half-maximal effect
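GFP accumulation read-out: laser plate cytometry counting ubiquitin(G76V)-GFP-expressing U2OS cells after 4 hr compound exposure at 37 °C. Titrations spanned 46 uM to 2.9 nM; 0% = basal, 100% = 10 uM MG-132; concentration-response curves fitted.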
GFP derepression: epigenetic modulators derepressing GFP locus in mouse cells; hit rate 0.09% among 68,000; mouse C127i GFP locus derepression, cytometry, 30 h; Potency, µM (series often up to 46.1 µM), without a hit: at the top dose GFP derepression (activation); note: % of control where 0% means no effect
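Locus derepression in mouse mammary C127i cells whose integrated CMV-GFP reporter is normally silent; GFP expression after 30 h compound treatment was quantified by counting fluorescent cells.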
TSHR ag: TSH receptor (human) agonism; hit rate 0.48% among 73,000; HEK293-CNG-TSHR cells (CNG channel as cAMP sensor), membrane potential dye, cAMP; P16473; Potency, µM (highest dose often 57.1 µM), without a hit: top-dose activation, usual class: activators; active = well fitted activation curve with a large enough effect in the main read-out, with a control signal flat, not every such curve was filed as active; inconclusive = small, poorly fitted or top-dose-only effect, or a change in a side signal; inactive = no such curve, though single readings can be large or run the other way; % of control where 0% means no effect;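 note: the control signal comes from parental cells without the receptor; potency is the fitted concentration of half-maximal effect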
Target sequence (P16473 whole entry, looked up): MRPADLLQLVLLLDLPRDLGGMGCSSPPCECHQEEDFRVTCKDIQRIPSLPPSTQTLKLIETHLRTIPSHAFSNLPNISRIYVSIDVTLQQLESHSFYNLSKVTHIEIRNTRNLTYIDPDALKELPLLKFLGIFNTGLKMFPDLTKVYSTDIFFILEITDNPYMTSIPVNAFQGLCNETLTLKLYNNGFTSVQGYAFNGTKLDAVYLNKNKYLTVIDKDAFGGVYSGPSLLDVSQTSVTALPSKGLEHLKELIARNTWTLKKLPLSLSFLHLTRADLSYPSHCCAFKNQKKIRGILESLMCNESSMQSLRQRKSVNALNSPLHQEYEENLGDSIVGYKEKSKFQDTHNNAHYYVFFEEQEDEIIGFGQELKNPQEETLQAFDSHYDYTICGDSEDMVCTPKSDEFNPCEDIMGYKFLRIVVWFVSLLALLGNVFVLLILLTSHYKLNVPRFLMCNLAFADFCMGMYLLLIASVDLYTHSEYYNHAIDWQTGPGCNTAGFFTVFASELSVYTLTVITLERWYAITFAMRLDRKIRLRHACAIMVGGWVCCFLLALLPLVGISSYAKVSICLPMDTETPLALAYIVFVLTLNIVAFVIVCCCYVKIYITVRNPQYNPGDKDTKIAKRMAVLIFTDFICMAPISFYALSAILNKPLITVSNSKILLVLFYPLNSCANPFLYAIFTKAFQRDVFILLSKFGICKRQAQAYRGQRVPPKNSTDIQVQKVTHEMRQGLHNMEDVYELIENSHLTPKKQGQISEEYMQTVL
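cAMP rise detected as CNG-channel membrane depolarization by fluorescent dye (emission 590 nm), 30 min after compound, following 60 min dye loading containing 100 uM RO 20-1724 at room temperature. Cells: TSHR/CNG HEK 293, with parental CNG HEK 293 as control.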
ERK AVP block: blocks ERK signaling stimulated by vasopressin; HEK293-V1b, vasopressin-stimulated pERK AlphaScreen; Potency, µM (highest dose often 57.5 µM), inactives show at the top dose activity, negative = inhibition, usual class: inhibitors; hit rate 0.99% among 72,000; note: potency is the fitted concentration of half-maximal effect; % is set by controls: 0 for no effect and ±100 for the full control effect; nearly all actives have a fitted effect of over 55% in size
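V1b-HEK293 cells; cpd 30 min 37C; 25 nM vasopressin 5 min; lyse 10 min; AlphaScreen beads 5 hr RT. Normalized to DMSO basal and 25 nM vasopressin; AC50 by Hill fit.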
HEK293 cAMP ctrl: raises cAMP in parental HEK293 cells, TSHR agonist counter-screen. Potency, µM (top dose mostly 57.1 µM), for inactives: top-dose activation, usual class: activators. AID 938. parental HEK293 CNG cAMP sensor, membrane potential fluorescence. hit rate 2.5% among 73,000; note: potency is the fitted concentration of half-maximal effect; % of control where 0% means no effect; nearly all actives have a fitted effect of over 55% in size
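Counterscreen for endogenous-receptor signalling: CNG-channel HEK 293 cells report cAMP rise by membrane depolarization. After 60 min dye equilibration with 100 uM RO 20-1724, compounds incubated 30 min before bottom-read fluorescence at 590 nm.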
* = called active by the depositor; ? = inconclusive; nt = no result given; [ ] = remark or other dose. Shown are actives, neighbours in structure and some others; about 3.8% of the full set was active somewhere. Unless noted, calls come from the whole dose curve; as a rule, active = well fitted curve in the direction sought with a large enough effect; inconclusive = small, poorly fitted or top-dose-only effect, or another doubt; inactive = no such curve, though single readings can be large; an effect the other way counts as inactive or inconclusive.

SMILES	HBB splicing	UbGFP stabilizer	GFP derepression	TSHR ag	ERK AVP block	HEK293 cAMP ctrl
Cn1c(O)c(N=N/C(=N/c2ccccn2)c2ccccn2)c2cc(Br)ccc21	nt	nt	nt	?	nt	-46.4%
Cc1ccccc1C(C(=O)NCc1ccco1)N(CC1CCCO1)C(=O)Cn1nnc2ccccc21 (stereo not given)	nt	-2.2%	2.9%	?	-8.9%	?
O=C(Nc1ccc2nn(-c3ccccc3)nc2c1)c1ccc2c(c1)OCCO2	-1.6%[9.22 µM]	14.0%	-2.2%	?	15.8µM*	?
Cc1nc2cnc(Nc3ccccc3)nc2n(CCc2ccccc2)c1=O	3.2%	-6.9%	2.7%[9.22 µM]	?	-4.6%	?
CC(C)N(CCC(=O)c1ccc2ccccc2c1)Cc1ccccc1	-0.5%	0.0%	-2.5%	16.4%	31.6µM*	10.6%
FC(F)(F)c1ccccc1-c1cncnc1-n1ccnc1	-0.9%	0.0%	-2.9%[9.22 µM]	7.3%	5.1%	21.8%
COc1ccc(N2CCN(C(=O)C(Cc3ccccc3)n3cccc3)CC2)cc1 (stereo not given)	-0.6%	0.2%	0.0%	-3.1%	25.1µM*	7.8%
CCCNC(=O)c1cc(-c2ccc(O)cc2)on1	-1.3%	14.7%	3.4%	7.5%	-7.4%	4.3%
Cn1c(=O)c(-c2ccc(F)c(F)c2)nc2cncnc21	8.2%	-6.0%	5.4%[9.22 µM]	-11.5%	-13.3%	23.2%
CC1(C)OCC(CSC2=C(SCC3COC(C)(C)O3)C(=O)c3ncccc3C2=O)O1 (stereo not given)	?	nt	nt	2.6%	15.8µM*	2.2%
N=c1ccn2c(n1)O[C@H]1[C@@H](OP(=O)(O)O)[C@H](CO)O[C@H]12	2.5%[9.22 µM]	-2.2%[9.17 µM]	5.6%[9.22 µM]	-0.4%[11.4 µM]	11.5%[11.5 µM]	5.5%[11.4 µM]
Cn1c(=O)c2c(nc(NCc3ccco3)n2C/C=C/c2ccccc2)n(C)c1=O	-3.3%[57.5 µM]	-5.2%	1.6%	28.8%	31.6µM*	17.3%
CC(C)[C@H]1C(=O)C(C(N)=O)=C(O)[C@]2(O)C(=O)C3=C(O)c4c(O)ccc(N(C)C)c4C[C@H]3C[C@@H]12	1.5%	3.1%	1.6%	2.5%	-8.2%	8.9%
CCCn1c(-c2ccc(F)cc2)nc2c(NCCN3CCCCC3)nc(C)nc21	-0.2%	-8.5%	nt	?	-27.0%	?
COC(=O)c1cn(CC(=O)NC2CCCCC2)c2ccccc12	nt	-2.4%	-0.1%	9.7%	-10.7%	1.7%
N=C(N)SCC(=O)O	-1.4%[9.22 µM]	-1.8%[9.17 µM]	6.9%[9.22 µM]	-2.6%[11.4 µM]	-29.1%[11.5 µM]	7.5%[11.4 µM]
CN(Cc1ccco1)c1cc(-c2cccnc2)ncn1	-1.7%	4.9%	2.3%[9.22 µM]	10.1%	?	-7.7%
CN1CCc2c(cc(O)c(O)c2Cl)[C@H](c2cccc(Cl)c2)C1	0.8%	-2.0%	-1.1%	?	6.7%	?
Cc1nc(SCC(=O)NCc2ccco2)c2c3c(sc2n1)CCCC3	-0.2%[57.5 µM]	-1.1%	1.0%	?	-0.4%	12.6µM*
CN(C)S(=O)(=O)c1ccc2c(c1)c(=O)c(C(=O)NCCCN1CCCCCC1)cn2C	1.1%	0.0%	-3.4%	-1.7%	15.8µM*	4.3%
O=C(c1ccco1)N1CCC2(CCN(Cc3ccccc3)CC2)CC1	3.2%	-11.1%	2.3%[9.22 µM]	3.1%	2.8%	9.8%
CCOC(=O)OCC1OC(CCc2ccccc2)CCC1Oc1ccc(OC)cc1 (stereo not given)	1.1%[9.22 µM]	nt	nt	10.9%[11.4 µM]	3.1%[11.5 µM]	16.8%[11.4 µM]
COc1ccc(-n2nnc3c(=O)n(Cc4ccccc4C)cnc32)cc1	2.1%[1.84 µM]	-9.1%	-0.4%	nt	-11.7%	27.1%
COC(=O)c1cc(CSc2nnc(NC3CCCCC3)s2)oc1C	-3.2%	-8.7%	0.0%	?	5.0%	12.6µM*
COC(=O)Nc1nc2c(C)cccc2s1	1.0%	0.0%	-1.7%	-1.8%	-5.6%	0.7%
SMILES	HBB splicing	UbGFP stabilizer	GFP derepression	TSHR ag	ERK AVP block	HEK293 cAMP ctrl
CCOc1ccccc1C(=O)Nc1cc(OC)ccc1OC	nt	nt	nt	?	nt	25.1µM*
Nn1c(SCC(=O)NC2CCCc3ccccc32)nnc1-c1cccs1 (stereo not given)	-0.3%[57.5 µM]	1.3%	1.0%	?	24.6%	0.199µM*
c1cncc(CNc2nc(-c3cccnc3)nc3ccccc23)c1	-0.1%	2.0%	2.4%[9.22 µM]	25.1µM*	?	-4.6%
Cc1cccc(C)c1-n1nnnc1SCSc1nnnn1-c1c(C)cccc1C	-1.2%	-2.6%	1.6%	?	-1.2%	15.8µM*
N#Cc1ccc2ccn(CC(=O)NC3CCCCCC3)c2c1	nt	2.7%	-3.4%	?	4.3%	3.16µM*
COc1cc(S(=O)(=O)N(Cc2ccco2)C2CCCC2)ccc1-n1cnnn1	nt	-3.7%	5.1%	?	?	?
CN(C)c1ccc(-c2ccc3ncnc(N(C)Cc4ccco4)c3c2)cc1	-0.4%	-4.4%	-5.0%[9.22 µM]	?	-28.4%	?
O=C(Nc1ccccc1)N1CCC2(CC1)CCN(C(=O)c1ccncc1)CC2	1.0%	-11.1%	2.3%[9.22 µM]	?	16.7%	?
O=C(Nc1ccc(-c2nc3ccccc3o2)c(O)c1)c1cc(-n2cnnc2)ccc1Cl	2.7%	-2.5%	13.8%	nt	6.31µM*	29.9%
Cc1ccc(Cn2c(-c3nonc3N)nc3ccccc32)cc1	nt	-2.1%	-1.3%	?	7.0%	31.6µM*
O=C(CN1C(=O)NC2(CCCCCC2)C1=O)c1ccc2c(c1)OCCO2	-2.6%	-1.0%	1.0%	?	?	10µM*
O=C(CCCSc1nnc(-c2cccs2)n1CC1CCCO1)c1ccccc1 (stereo not given)	-2.2%	-1.7%	3.3%	?	-23.4%	?
CC1CCC(C(=O)O)NC1c1ccc(-c2ccco2)cc1 (stereo not given)	2.2%[9.22 µM]	nt	nt	8.1%[11.4 µM]	2.7%[11.5 µM]	5.2%[11.4 µM]
CCCOc1ccc(C2C(C(=O)OC)=CN(CCOC)C=C2C(=O)OC)cc1	-1.4%	9.6%	7.5%	?	69.3%	25.1µM*
CCC(C(=O)NCc1ccco1)N(C(=O)CNS(=O)(=O)c1ccc(C)cc1)c1ccccc1OC (stereo not given)	nt	2.5%	0.5%	?	-4.9%	15.8µM*
O=c1c(O)c(-c2ccccc2)oc2ccc3occc3c12	nt	nt	nt	nt	-9.4%	nt
CCn1c(CSc2nc3ccccc3s2)nc2ccccc21	-4.1%[0.0738 µM]	-9.1%[9.17 µM]	-0.1%	?	39.8µM*	3.98µM*
NC(=O)CSc1nc2sc3c(c2c2ncnn12)CCCC3	4.5%[0.369 µM]	nt	0.0%	21.7%	-36.2%	1.5%
